High-throughput results deposited in PubChem BioAssay by National Center for Advancing Translational Sciences (NCATS).
Pf growth 96h = Primary qHTS for delayed death inhibitors of the malarial parasite plastid, 96 hour incubation; P. falciparum luciferase reporter growth, 96 h; Potency, µM (top dose mostly 28.7 µM), for inactives: at the highest dose activity change, negative = inhibition, actives largely listed as inhibitors; hit rate 6.9% among 320,000; AID 504834, 2011
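Erythrocytes infected with luciferase-expressing P. falciparum were dispensed at 2% hematocrit and 0.05% parasitemia (final), then incubated with compounds 96 hours at 37 C in 5% CO2. Luminescence after detection reagent addition reported growth.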
AMA1 RON2 block = qHTS for Inhibitors of AMA1-RON; Towards Development of Antimalarial Drug Lead: Primary Screen. Plasmodium falciparum AMA1 (3D7) - RON2 peptide interaction. AlphaScreen AMA1-biotinylated RON2 peptide binding. Potency, µM (doses to about 58.2 µM), inactives show at the highest dose activity change, negative = inhibition, usual class: inhibitors. hit rate 0.2% among 360,000;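 further: 0% = vehicle wells and -100% = peptide control; nearly all actives have a fitted effect of over 45% in size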
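AMA1 (3D7) with his tag at 25 nM final met compounds first, then biotinylated RON2 peptide at 25 nM; detection used donor plus acceptor beads, 10 µg/mL apiece, read by AlphaScreen after 30 min at room temperature.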
Vaccinia mCherry = qHTS for Stage-Specific Inhibitors of Vaccinia Orthopoxvirus: mCherry Reporter Primary qHTS; Vaccinia virus mCherry reporter infection, fluorescence; Potency, µM (titrated, usually from 36.5 µM), without a hit: top-dose activity change, negative = inhibition, actives largely listed as inhibitors; hit rate 0.63% among 310,000; calls by dose curve; tested in A549 cells; further: nearly all actives have a fitted effect of over 35% in size
Pf growth 48h = Primary qHTS for delayed death inhibitors of the malarial parasite plastid, 48 hour incubation; P. falciparum luciferase growth in erythrocytes, 48 h; Potency, µM (titrated, usually from 28.7 µM), inactives show at the top dose activity change, negative = inhibition, usual class: inhibitors; hit rate 5.9% among 310,000; AID 504832, 2011
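Luciferase-expressing parasites in RBCs, 2% Hct / 0.1% parasitemia final; RPMI 1640 + 0.5% Albumax; 37 C, 5% CO2, one generation; luminescence read-out, lower signal = inhibition.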
VACV Venus inh = qHTS for Stage-Specific Inhibitors of Vaccinia Orthopoxvirus: Venus Reporter Primary qHTS | Vaccinia virus Venus reporter expression, fluorescence | Potency, µM (series often up to 36.5 µM), for inactives: at the highest dose activity change, negative = inhibition, actives largely listed as inhibitors | hit rate 0.46% among 330,000; calls by dose curve; tested in A549 cells; further: nearly all actives have a fitted effect of over 30% in size
* = called active by the depositor; i = inactive; ? = inconclusive; · = not tested or not shown; [ ] = remark or other dose. Compounds with a hit are over-represented: about 8.7% of the library has one in this group of screens. Unless noted, the call rests on the fitted dose curve; in most records, active means well fitted curve in the direction sought with a large enough effect; inconclusive means small, poorly fitted or top-dose-only effect, or another doubt; inactive means no such curve, though single readings can be large; an effect the other way counts as inactive or inconclusive. Unless noted, on the % scale 0 is the no-effect control and ±100 the full control effect; potency means the concentration at half of the fitted maximal effect.

SMILES	Pf growth 96h	AMA1 RON2 block	Vaccinia mCherry	Pf growth 48h	VACV Venus inh
Cc1ccc(NC(=O)c2cnc(SCC(=O)N3CCCc4ccccc43)n(C)c2=O)cc1	·	·	i	·	-6%
CCCn1c(N)c(N(CCOC)C(=O)c2cccc(C(F)(F)F)c2)c(=O)[nH]c1=O	20%	5%	-1%	19%	-12%
CC(C)CSc1ccccc1NC(=O)c1sc2nc(-c3ccncc3)ccc2c1N	·	·	-18%	·	-10%
Cc1cccc(CNC(=O)c2cnn(-c3ncc(C)c(-c4cccs4)n3)c2C2CC2)n1	·	·	-14%	·	5%
Cc1ccc(C(=O)N2CCN(c3ccc(N4CCOCC4)nn3)CC2)cc1C	5.2µM*	-3%	-19%	-15%	-9%
O=c1c2c(nc3n1CCCCC3)-c1ccccc1CC21CCCCC1	8.3µM*	-2%	-14%	-17%	-7%
COC(=O)c1cc(S(=O)(=O)NCc2cccs2)c[nH]1	12µM*	9%	·	3%	·
CC(=O)c1ccc(N2CCN(c3ccnc4cc(Cl)ccc34)CC2)cc1	6.6µM*	-20%	?	10µM*	-16%
COc1ccc(C(=O)CN2C(=O)NC3(CCc4ccccc43)C2=O)cc1 (stereo not drawn)	0%	-4%	i	81%	-12%
CC(NC(=O)c1ccco1)c1nnc2n1CCN(Cc1cccc(Cl)c1)CC2 (stereo not drawn)	·	·	-1%	·	10%
Cc1cc(=O)[nH]c(N/N=C/c2ccc(Cl)c([N+](=O)[O-])c2)n1	?	10%	i	2.3µM*	9%
Oc1cc(NCCc2cccnc2)cc2cccnc12	8.3µM*	·	·	12µM*	·
Cc1ccccc1-c1nn2c(-c3ccccc3)nnc2s1	9.3µM*	-8%	?	?	-18%
CCN1CCN(Cc2ccc(NC(=O)c3cc(NC(=O)c4cnnc5ccccc45)cc(OC)c3)cc2C(F)(F)F)CC1	2.9µM*	-25%	?	2.3µM*	10µM*
COC(=O)[C@]1(CC(C)C)N[C@H](c2ccc(-c3ccc(F)cc3)cc2)[C@@H]2C(=O)N(C)C(=O)[C@@H]21	6.6µM*	-7%	-4%	3.3µM*	-17%
CC(=O)Nc1ccc(S(=O)(=O)N2CCN=C2SCc2ccc(F)cc2)cc1	15µM*	5%	·	?	·
Cc1ccc(-c2c(CN3CCN(c4cc(C)ccc4C)CC3)csc2C)cc1	·	·	i	·	-12%
Cc1ccc(NC(=O)Cc2nc(CN(C)CC(=O)Nc3ccc(C)cc3)cs2)cc1	?	43%	·	13µM*	·
CCC(C)C(NC(=O)C1CCC(C)CC1)C(=O)NC(CCSC)C(=O)OC (stereo not drawn)	-27%	-7%	-3%	-6%	-9%
COc1ccc(NC(=S)NC(NC(C)=O)C(Cl)(Cl)Cl)c([N+](=O)[O-])c1 (stereo not drawn)	?	1%	-1%	14%	-10%
Cc1cccc(C)c1-n1ncc(C(=O)N2CCN(c3ncccn3)CC2)c1C1CCN(C(=O)OC(C)(C)C)CC1	·	·	-8%	·	-1%
COc1ccccc1CCNc1ncnc2sc(C(=O)N3CCCCC3)c(C)c12	·	·	-21%	·	-18%
COc1ccc(C(=O)NCc2ccccc2CN2CCCC2)cc1S(=O)(=O)Nc1ccc(C)cc1	4.1µM*	-5%	·	10µM*	·
COC(=O)C1CSc2[nH]c(=O)sc2C1c1ccc(OC)c(OC)c1 (stereo not drawn)	?	0%	·	10µM*	-7%
CCOC(=O)C1=C(c2ccccc2)NC(=S)NC1c1ccc(Cl)c([N+](=O)[O-])c1 (stereo not drawn)	276%	·	·	?	·
SMILES	Pf growth 96h	AMA1 RON2 block	Vaccinia mCherry	Pf growth 48h	VACV Venus inh
COc1ccccc1/C=C/C=N/NC(=O)c1ccco1	?	82%	-2%	12µM*	-20%
CCCCOc1ccc(C(=O)Nc2ccc(N3CCN(C(=O)C(C)C)CC3)cc2)cc1	·	-22%	-11%	9.3µM*	-5%
Cc1cc(NC(=O)C2CCCCC2)nc2c1c(=O)oc1ccccc12	6.6µM*	-11%	20%	15%	-10%
Cc1ccc(S(=O)(=O)Nc2cc3c(cc2NCc2ccccc2)n(C)c(=O)n3C)c(C)c1	·	·	-21%	·	-8%
CCc1ccccc1NC(=O)Cn1c(=O)n(CC(=O)NCCc2ccccc2)c(=O)c2ccccc21	·	·	-8%	·	-3%
COc1ccc(N/N=C(/C(N)=O)C2=NC(C)(C)Cc3ccccc32)cc1	?	9%[2.32 µM]	14µM*	?	?
N#C/C(=C\C=C\c1ccccc1[N+](=O)[O-])C(=O)NCc1ccccc1	1.9µM*	-16%	-30%	3.7µM*	-17%
Cc1ccc(Cn2cccc2/C=C2/C(=N)N3C=CSC3=NC2=O)cc1	6.6µM*	58%	-2%	2%	-12%
CCn1c(-c2ccc(-c3ccccc3)cc2)c[nH]c1=S	4.7µM*	10%	i	·	-14%
CCOC(=O)c1cnc2cc(C(F)(F)F)ccc2c1N1CCN(c2cccc(Cl)c2)CC1	·	·	0%	·	1%
Cc1ccc2oc(=O)c3cnn(CC(=O)N4CCN(c5ccccc5F)CC4)c3c2c1	·	·	0%	·	-2%
Cc1ccc(C)c(NC(=O)C2CCCN(S(=O)(=O)c3c(C)nn(C)c3C)C2)c1 (stereo not drawn)	2.9µM*	7%	-20%	-26%	-19%
CCOc1ccccc1OCCCC(=O)N1CCN(S(=O)(=O)c2cc(F)ccc2F)CC1	·	-5%	·	·	·
COc1ccc(C2C(C#N)=C(N)Oc3n[nH]c(C)c32)cc1Cn1nc(C)c([N+](=O)[O-])c1C (stereo not drawn)	?	-1%	-19%	-14%	-7%
O=C(NCCc1ccccc1)C1CCN(c2ncnc3c2nc2n3CCCCC2)CC1	·	·	i	·	-7%
CSc1nc(NCCN(C)C)c2sc3nc(-c4ccco4)c4c(c3c2n1)CCC4	·	-13%	i	·	-6%
COc1ccccc1CNC(=O)C(=O)NCC1CCCO1 (stereo not drawn)	5.9µM*	-1%	-13%	54%	-2%
Nc1ccc(-c2nc3nc(N)nc(N)c3nc2-c2ccc(N)cc2)cc1	?	-13%	-26%	10µM*	-3%
O=C(CC1SC(=Nc2cccc3ccccc23)N(Cc2ccccn2)C1=O)Nc1ccccc1Br (stereo not drawn)	8.3µM*	-1%	-1%	9.3µM*	-19%
O=P(c1ccccc1)(c1ccccc1)C(O)c1ccccn1 (stereo not drawn)	25%	97%	·	22%	·
Cc1cccc(N2CCN(C(=O)CCC(=O)N3CC(C)Oc4ccc(C)cc43)CC2C)c1 (stereo not drawn)	-1%	-24%	?	13µM*	?
COc1ccc(NC(=O)N(CCN2CCCC2)Cc2cc3cc(OC)c(OC)cc3[nH]c2=O)cc1	?	-4%	·	9.3µM*	-10%
CCCN1CNc2c(c(=O)[nH]c(=S)n2CCC(C)(C)C)C1	·	·	-26%	·	-22%
Cc1ccc(S(=O)(=O)N2CCN(C(=O)COC(=O)Cc3ccc(F)cc3)CC2)c(C)c1	5%	0%	-8%	10%	3%
Cc1ccc(Nc2c3c(nc4nc(-c5cccs5)nn24)CCCC3)cc1F	·	·	11µM*	·	?
CCN(CC)CCNc1ncnc2c1sc1nc(N3CCOCC3)c3c(c12)CCCC3	?	2%	-19%	9.3µM*	-17%
CCN(c1ccc(C(O)(C(=O)OC)C(F)(F)F)cc1)S(=O)(=O)c1ccccc1 (stereo not drawn)	20%	14%	0%	3%	-22%
